This note sets out measurements from PubChem BioAssay AID1347420 (Sanford-Burnham Center for Chemical Genomics, 2020).

The campaign covered roughly 1,300 compounds. About 980 (75%) were called active. Roughly 4% stayed inconclusive and do not appear here. The list shows a part of the results. Unmarked numbers belong to inactive results.

The target in the assay is Sulfhydryl oxidase 1 (Homo sapiens) (UniProt O00391). Briefly: inhibition of human sulfhydryl oxidase QSOX1 – biochemical, HyperBlu H2O2 luminescence, HTS, primary screen (AID 1347420). Further: values above 100% were filed as inconclusive. Particulars: recombinant QSOX1, HyperBlu H2O2 luminescence; at 12.5 µM; hits give high values; active = any value above zero.
Chain of Sulfhydryl oxidase 1 (Homo sapiens) (O00391 whole entry, looked up): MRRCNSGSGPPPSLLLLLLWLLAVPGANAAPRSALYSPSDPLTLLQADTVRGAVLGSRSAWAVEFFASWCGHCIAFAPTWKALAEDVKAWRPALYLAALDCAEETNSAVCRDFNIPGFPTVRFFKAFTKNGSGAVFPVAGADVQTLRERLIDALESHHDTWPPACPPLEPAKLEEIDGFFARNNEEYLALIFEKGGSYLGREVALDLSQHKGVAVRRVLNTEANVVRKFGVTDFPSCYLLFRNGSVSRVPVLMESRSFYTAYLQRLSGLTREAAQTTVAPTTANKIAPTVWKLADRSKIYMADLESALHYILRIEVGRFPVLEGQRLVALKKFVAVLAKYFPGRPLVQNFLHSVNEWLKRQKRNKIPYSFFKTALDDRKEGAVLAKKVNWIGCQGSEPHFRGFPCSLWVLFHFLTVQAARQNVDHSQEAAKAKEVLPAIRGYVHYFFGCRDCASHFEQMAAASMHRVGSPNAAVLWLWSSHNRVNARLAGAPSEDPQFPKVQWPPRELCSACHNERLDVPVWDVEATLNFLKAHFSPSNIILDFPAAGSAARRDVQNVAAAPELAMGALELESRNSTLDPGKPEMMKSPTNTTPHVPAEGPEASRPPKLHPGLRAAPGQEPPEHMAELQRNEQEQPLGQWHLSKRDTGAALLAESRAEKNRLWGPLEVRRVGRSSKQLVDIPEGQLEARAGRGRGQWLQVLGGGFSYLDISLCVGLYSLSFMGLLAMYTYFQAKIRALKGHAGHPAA
Usually inhibition stands for the relative decrease from the control value, in per cent. In the case of `CC(C)NC[C@H](O)COc1cccc2[nH]ccc12`, the inhibition was 12.2% (active).

As for `CC1=NS(=O)(=O)c2cc(Cl)ccc2N1`, the inhibition was 34.8% (active).

Consider `CCCCCCCCCCCCCCSCC(=O)O`, for which the inhibition was 9.4% (active).

In the case of `COc1ccc(/C=C/C(=O)Nc2ccccc2C(=O)O)cc1OC`, the inhibition is 4.9% (active).

For `CCCNC(C)C(=O)Nc1ccccc1C` (stereo not drawn), the inhibition is 3.1% (active).

Consider `CC(=O)NNC(=O)N1Cc2ccccc2Oc2ccc(Cl)cc21`, for which the inhibition is 17.2% (active).

For `CNCC(O)c1ccc(O)c(O)c1` (stereo not drawn), the inhibition was 39.2% (active).

In the case of `CNC(=O)c1cc2c(cn1)[nH]c1ccccc12`, the inhibition is 4.2% (active).

With `O=C1Nc2ccc(I)cc2/C1=C/c1cc(Br)c(O)c(Br)c1`, the inhibition is 97.8% (active).

In the case of `C[C@]12CCC(=O)C=C1CC[C@@H]1[C@@H]2C(=O)C[C@@]2(C)[C@H]1CC[C@]2(O)C(=O)CO`, the inhibition was -1.4%.

`COC(=O)C1=C(C)NC(C)=C(C(=O)OC)C1c1ccccc1[N+](=O)[O-]`: the inhibition is 54.9% (active).

For the molecule `COCCOC(=O)C1=C(C)NC(C)=C(C(=O)OC(C)C)C1c1cccc([N+](=O)[O-])c1` (stereo not drawn), the inhibition was 16.8% (active).

On to `O[Si](CCCN1CCCCC1)(c1ccc(F)cc1)C1CCCCC1` (stereo not drawn), for which the inhibition is 4.4% (active).

Take `CNCCNS(=O)(=O)c1cccc2cnccc12`: the inhibition is 3.8% (active).

`Cc1cnc(C(=O)NCCc2ccc(S(=O)(=O)NC(=O)NC3CCCCC3)cc2)cn1`: the inhibition was -6.9%.

With `CCOC(=O)Nc1ccc(NCc2ccc(F)cc2)nc1N`, the inhibition was 40% (active).

On to `Clc1ccc2c(c1)C(N1CCNCC1)=Nc1ccccc1O2`, for which the inhibition was 21.3% (active).

As for `N[C@@H](CCC(=O)N[C@H](CSN=O)C(=O)NCC(=O)O)C(=O)O`, the inhibition was 15.7% (active).

Take `COC(=O)[C@H]1[C@H]2C[C@@H]3c4[nH]c5cc(OC)ccc5c4CCN3C[C@H]2C[C@@H](OC(=O)c2cc(OC)c(OC)c(OC)c2)[C@@H]1OC`: the inhibition was 33% (active).

For `C=CCc1ccccc1OCC(O)CNC(C)C` (stereo not drawn), the inhibition was 1.7% (active).

As to `CNCCCN1c2ccccc2CCc2ccccc21`, the inhibition was 34.2% (active).

Take `CC(=O)C(C)=O`: the inhibition is 5.7% (active).

For `COc1cc2c(cc1OC)-c1cc(=Nc3c(C)cc(C)cc3C)n(C)c(=O)n1CC2`, the inhibition was 4.4% (active).

For `Nc1ccn([C@H]2CC[C@@H](CO)O2)c(=O)n1`, the inhibition was 9.9% (active).

`O=c1[nH]cnc2[nH]ncc12`: the inhibition is 19.2% (active).

Regarding `CN1C2CCC1CC(OC(=O)C(O)c1ccccc1)C2` (stereo not drawn), the inhibition is 6.4% (active).

For `COc1cc(CC(=O)O)ccc1O`, the inhibition was 4.4% (active).

For `C(=C\c1ccccc1)/CN1CCN(C(c2ccccc2)c2ccccc2)CC1`, the inhibition was -9.7%.

With `NC(=O)NO`, the inhibition is 11.4% (active).

On to `NC/C=C\C(=O)O`, for which the inhibition is 7.5% (active).

Turning to `COc1ccc([C@@H]2Sc3ccccc3N(CCN(C)C)C(=O)[C@@H]2OC(C)=O)cc1`, the inhibition was 10.6% (active).

As for `CC1=C(C(=O)O)N2C(=O)[C@@H](NC(=O)C(N)C3=CCC=CC3)[C@H]2SC1` (stereo partly drawn), the inhibition is 20.2% (active).

As for `CCCCCCCCCCCCCCCCCCNC(=O)OCC(COP(=O)([O-])OCC[n+]1ccsc1)OC` (stereo not drawn), the inhibition is 10.6% (active).

For the molecule `O=c1cc(O)cc(/C=C/c2ccc(O)c(O)c2)o1`, the inhibition is 84.2% (active).

Turning to `O=C(Nc1nc2ccccc2n1CCN1CCOCC1)c1cccc([N+](=O)[O-])c1`, the inhibition is -17.8%.

Consider `CC(C)COCC(CN(Cc1ccccc1)c1ccccc1)N1CCCC1` (stereo not drawn), for which the inhibition is 40.1% (active).

Regarding `CCCC(=O)NCCc1c2n(c3ccc(OC)cc13)CCCc1ccccc1-2`, the inhibition is 50.8% (active).

Turning to `c1ccc2c(c1)CC(N1CCN(c3cccc4c3OCCO4)CC1)C2`, the inhibition was 10.4% (active).

For the molecule `CC[N+](CC)(CC)CC`, the inhibition was -0.4%.

For the molecule `O=c1oc(Cl)c(Cl)c2ccccc12`, the inhibition was 15% (active).

As for `O=C1N(c2ccccc2)c2ccccc2C1(Cc1ccncc1)Cc1ccncc1`, the inhibition is 7.6% (active).

As to `CC[C@@H](C)[C@H]1O[C@]2(CC[C@@H]1C)C[C@@H]1C[C@@H](C/C=C(\C)[C@@H](O[C@H]3C[C@H](OC)[C@@H](O[C@H]4C[C@H](OC)[C@@H](O)[C@H](C)O4)[C@H](C)O3)[C@@H](C)/C=C/C=C3\CO[C@@H]4[C@H](O)C(C)=C[C@@H](C(=O)O1)[C@]34O)O2`, the inhibition was 10.8% (active).

On to `C=Cc1c(C)c2cc3[nH]c(cc4nc(cc5nc(cc1[nH]2)C(C)=C5CCC(=O)O)C(CCC(=O)O)=C4C)c(C)c3C=C`, for which the inhibition was 29.8% (active).

On to `Nc1ccn([C@@H]2O[C@H](CO)[C@@H](O)C2O)c(=O)n1` (stereo partly drawn), for which the inhibition was -7%.

For the molecule `CC(=O)Oc1ccccc1C(=O)O`, the inhibition was 12.4% (active).

As to `Nc1nc2[nH]c(=O)cnc2c(=O)[nH]1`, the inhibition is -15.8%.

As to `NNCCc1ccccc1`, the inhibition is 9.9% (active).

Turning to `COc1ccccc1N1CCN(CC(O)COc2cccc3ccccc23)CC1` (stereo not drawn), the inhibition is 11.9% (active).

Turning to `CCN(CC)CCCCCCCCOC(=O)c1cc(OC)c(OC)c(OC)c1`, the inhibition is 17.3% (active).

Turning to `CCn1c(=O)[nH]c2cc(Cl)c(Cl)cc21`, the inhibition was 20.4% (active).

For the molecule `NOCC(=O)O`, the inhibition was 3% (active).

With `Nc1nc(N)c2nc(CNc3ccc(C(=O)NC(CCC(=O)O)C(=O)O)cc3)cnc2n1` (stereo not drawn), the inhibition is 34.3% (active).

With `CN(C(=O)CCCOc1ccc2[nH]c(=O)ccc2c1)C1CCCCC1`, the inhibition was 13.1% (active).

With `CC(C(=O)O)c1ccc(CC2CCCC2=O)cc1` (stereo not drawn), the inhibition was 13.5% (active).

In the case of `O=C(C1CCCCC1)N1CC(=O)N2CCc3ccccc3C2C1` (stereo not drawn), the inhibition was 8% (active).

For the molecule `CC(C)NCC(O)COc1cccc2ccccc12` (stereo not drawn), the inhibition was 10.3% (active).

For `CCNC(=O)[C@H]1O[C@@H](n2cnc3c(N)nc(NCCc4ccc(CCC(=O)O)cc4)nc32)C(O)[C@H]1O` (stereo partly drawn), the inhibition is 45.5% (active).

In the case of `N#C/C(=C\c1ccc(-c2cc(Cl)ccc2Cl)o1)C(=O)Nc1cccc2ncccc12`, the inhibition was 6.8% (active).

With `C[C@H](O)C(=O)C1=Nc2c(nc(N)[nH]c2=O)NC1`, the inhibition was 9.2% (active).

For the molecule `NC(N)=NC(N)=Nc1cccc(Cl)c1`, the inhibition was 25.1% (active).

On to `CCCCCCCC/C=C\CCCCCCCC(=O)NCc1ccc(O)c(OC)c1`, for which the inhibition was 8% (active).

On to `COc1ccccc1N1CCN(CCN(C(=O)c2ccc(I)cc2)c2ccccn2)CC1`, for which the inhibition is 28.5% (active).

As to `CCCC(CCC)C(=O)O`, the inhibition is 40.8% (active).

For `O=C1c2c(O)cc(O)cc2OC(c2ccc(O)c(O)c2)C1O` (stereo not drawn), the inhibition is 65.2% (active).

With `CC(O)C(O)[C@H]1CNc2nc(N)[nH]c(=O)c2N1` (stereo partly drawn), the inhibition was -1.8%.

`COc1ccc(C(=O)NCc2cccnc2)cc1C(=O)NCc1cccnc1`: the inhibition was 1.3% (active).

Consider `C[C@]12CC[C@@H]3c4ccc(O)cc4CC[C@H]3[C@@H]1CCC2=O`, for which the inhibition was 22.4% (active).

With `C=CCN1CCc2cc(O)c(O)cc2C(c2ccccc2)C1` (stereo not drawn), the inhibition is 76.8% (active).

On to `CC(C)C[C@H]1C(=O)N2CCC[C@H]2[C@]2(O)O[C@](NC(=O)[C@@H]3C=C4c5cccc6[nH]c(Br)c(c56)C[C@H]4N(C)C3)(C(C)C)C(=O)N12`, for which the inhibition was 33.5% (active).

With `CN(C)CC[C@@H](c1ccc(Br)cc1)c1ccccn1`, the inhibition was -5.9%.

As for `CCN1CCc2nc(N)oc2CC1`, the inhibition is 48.7% (active).

In the case of `Cc1[nH]c(=O)c(C#N)cc1-c1ccncc1`, the inhibition is 15.5% (active).

Turning to `O=C1CCC(N2C(=O)c3ccccc3C2=O)C(=O)N1` (stereo not drawn), the inhibition is 3% (active).

Consider `NCCCCC(=O)O`, for which the inhibition is 19.4% (active).

Take `COc1ccc(CCN(C)CCc2ccc(OC)c(OC)c2)cc1OC`: the inhibition was 8% (active).

Regarding `NC(=O)c1ncn([C@@H]2O[C@H](CO)[C@@H](O)[C@H]2O)c1O`, the inhibition was 9.1% (active).

Take `O=c1[nH]c2cc([N+](=O)[O-])c([N+](=O)[O-])cc2[nH]c1=O`: the inhibition is 87% (active).

In the case of `NCCNC(=O)c1ncsc1-c1cccc(F)c1`, the inhibition was -11.5%.

With `Cn1c(=O)c2[nH]c(-c3ccc(S(=O)(=O)O)cc3)nc2n(C)c1=O`, the inhibition is 31.8% (active).

As for `CCCCNc1c(C(=O)OCC)c(C)nc2c1cnn2CC`, the inhibition is 12.7% (active).

Take `CCOC(=O)C(C)Oc1cccc2c(=O)n(CC(=O)Nc3ccc4c(c3)OCCO4)ccc12` (stereo not drawn): the inhibition is 9.3% (active).

In the case of `CC(=O)c1ccc(S(=O)(=O)NC(=O)NC2CCCCC2)cc1`, the inhibition was -1.5%.

For `CN(C)CC[C@@H](c1ccc(Cl)cc1)c1ccccn1`, the inhibition was 3.5% (active).

Turning to `CCN(CC)CCn1c(=O)c(Cc2ccc(OC)cc2)nc2ccccc21`, the inhibition is 11.3% (active).

For the molecule `CN1C(C(=O)Nc2ccccn2)=C(O)c2ccccc2S1(=O)=O`, the inhibition is 35.6% (active).

Consider `Nc1cc(Cl)c(NC2=NCCN2)c(Cl)c1`, for which the inhibition is 23.9% (active).

Regarding `OC[C@H]1O[C@@H](n2cnc3c(NC4CCCC4)ncnc32)C(O)[C@H]1O` (stereo partly drawn), the inhibition was 4% (active).

Consider `NC(N)=N[C@@H](CCC(=O)O)C(=O)O`, for which the inhibition was 10.9% (active).

Turning to `NC1CONC1=O` (stereo not drawn), the inhibition is 2.4% (active).

Turning to `C=C1N=C(N=NC2=C(S(=O)(=O)[O-])[C+]=C(S(=O)(=O)[O-])[C+]=C2)[C+](COP(=O)([O-])O)C(C=O)=C1O`, the inhibition is 6.1% (active).

As for `NC(Cc1ccc(Cl)cc1)C(=O)O` (stereo not drawn), the inhibition is 6.1% (active).

In the case of `C=CCc1cccc(/C=N/NC(=O)CN2CCN(Cc3ccccc3)CC2)c1O`, the inhibition was 1.7% (active).

For `NC(Cc1cccc(-c2ccccc2CP(=O)(O)O)c1)C(=O)O` (stereo not drawn), the inhibition was 5.3% (active).

As for `OCCN1CCN(CCCN2c3ccccc3C=Cc3ccccc32)CC1`, the inhibition is 47.2% (active).

Regarding `NCC(O)c1ccc(O)c(O)c1` (stereo not drawn), the inhibition was 43.6% (active).

With `O=C(Nc1ccc([N+](=O)[O-])cc1Cl)c1cc(Cl)ccc1O`, the inhibition is 11.3% (active).

Consider `C[C@]12CCC(=O)C=C1CC[C@@H]1[C@@H]2CC[C@@]2(C)[C@H]1CC[C@]2(O)C(=O)CO`, for which the inhibition is -11%.

Take `N=C(N)c1ccc(N)cc1`: the inhibition was -0.4%.
